# The panel holds about 83,000 compounds, 20% with a hit somewhere; the sample as a whole holds those more often.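 Each cell line was grown in a 96-well plate and treated with one concentration of compound for 48 hours. Values below 10 were considered active.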 A number with no mark means an inactive call. Calls of active or inactive are those of the source.
# Assays:
# Assay in all cases: NCI-60 one-dose screen, 48 h (100 = growth as untreated, 0 = no growth, -100 = all killed)
# Settings in all cases: 10 µM unless noted
# [1] = tested on: DU-145 prostate
# [2] = tested on: K-562 leukemia
# [3] = tested on: MALME-3M melanoma
# [4] = tested on: MDA-MB-231 breast
# [5] = tested on: RXF 393 renal
# [6] = tested on: SF-268 CNS
# [7] = tested on: SF-295 CNS
# [8] = tested on: SF-539 CNS
# [9] = tested on: UACC-257 melanoma
# [10] = tested on: M14 melanoma
SMILES,growth [1],growth [2],growth [3],growth [4],growth [5],growth [6],growth [7],growth [8],growth [9],growth [10]
Clc1ccc2c(NCCNC34CC5CC(CC(C5)C3)C4)ccnc2c1,-42.7% (active),2.05% (active),-80.4% (active),-72.1% (active),-86.4% (active),-62.2% (active),-90.9% (active),-89.7% (active),-66.3% (active),-83.5% (active)
COC(=O)CSC1=C(C)C(=O)C(OC)=C(OC)C1=O,103%,13.6%,89.9%,85.4%,105%,100%,106%,98.1%,78.1%,91.1%
COc1ccc(N=Nc2c(N)nn3c(-c4ccc5c(c4)C=S=C5)ccnc23)cc1,35.4%,15.4%,43.9%,25%,12.2%,67.7%,33.8%,22.6%,85.3%,58.9%
CN1CCN(c2ccc3c4c(cccc24)C(=O)N(c2cccc(-c4nn(-c5ccccc5)cc4-c4nc5ccccc5s4)c2)C3=O)CC1,58.4%,-57.6% (active),74.4%,33.7%,72.9%,100%,112%,81.6%,119%,90.6%
Cc1oc(-c2ccccc2)nc1CN[C@@H]1C[C@@H]2C[C@H]([C@H]1C)C2(C)C,65.5%,11.6%,-61.7% (active),35.2%,-78.7% (active),80.8%,11%,14.8%,8.4% (active),-63.1% (active)
O=C(CSc1nnc(-c2ccc(-c3nc4ccccc4[nH]3)cc2)o1)Nc1ccccc1,4.85% (active),33.1%,93.3%,-14.5% (active),-1.42% (active),45.7%,94.2%,46.7%,103%,60.3%
Cc1cccc(C)c1Nc1nnc(-c2c[nH]c3ccccc23)o1,107%,98.4%,78.4%,79.1%,108%,104%,96%,94.1%,95.7%,102%
COc1cc(CNC(=O)C[C@H](C)CCC=C(C)C)ccc1OCc1cn(-c2ccccc2F)nn1,102%,81.6%,78.3%,66.8%,38.4%,58.9%,45.2%,44.6%,94%,94.8%
COc1ccc(N=Nc2c(N)nn3c(N)c(C#N)c(-c4ccc(C)cc4)nc23)cc1,42.2%,36.1%,93.7%,42.4%,65.1%,67.5%,58.1%,52.4%,92.7%,61.6%
CCOc1ccccc1[C@H]1C(C(=O)c2ccc(Cl)cc2)C2(N[C@@H]1c1ccccc1)C(=O)Nc1ccc(Cl)cc12 (stereo not given in full),45.2%,6.17% (active),45.7%,28.8%,2.56% (active),46.6%,11.1%,37.2%,69.5%,22.5%
Cc1nc2sccn2c1-c1nnc(SCC(C)C)o1,99.1%,52.7%,97.8%,87.1%,104%,88.5%,86.1%,93.3%,98.7%,99.9%
O=[N+]([O-])c1cccc(-c2nnc3c(/C=C/c4ccc(F)cc4)nc4ccccc4n23)c1,98.7%,87%,95.7%,94.6%,77.2%,87.5%,80.8%,66.9%,107%,108%
COc1cc(/C=N/NC(=O)c2ccc(OCc3nc4ccc(C)cc4[nH]3)cc2)cc(OC)c1OC,62.2%,17.7%,4.8% (active),87.8%,39.6%,78.7%,40.4%,49.2%,11.3%,33%
CN(CCSSCCN1CCOCC1)C(=O)Oc1cc2c(c3ccccc13)[C@H](CCl)CN2C(=O)c1cc2cc(OCCCN3CCC3)ccc2[nH]1,-70.8% (active),-34.6% (active),-79.5% (active),-23.7% (active),-77.4% (active),3.42% (active),1.02% (active),-86.2% (active),-17.1% (active),-72.5% (active)
Fc1ccccc1CNc1nc(SCCN2CCOCC2)nc2c1cnn2CC(Cl)c1ccc(Br)cc1 (stereo not given),60.5%,3.13% (active),-15.7% (active),12.6%,-13.9% (active),41.4%,-3.31% (active),-3.45% (active),8.02% (active),29%
Nc1nc(-c2ccccc2)c(N=Nc2ccc(Cl)cc2Cl)s1,2.88% (active),-44.7% (active),-47.5% (active),-89.5% (active),-69.7% (active),-46% (active),-90.5% (active),-77.2% (active),-2.45% (active),-59.6% (active)
Cc1cn(-c2cc(NC(=O)c3ccc(C)c(-n4cc(-c5cnc6cccnn56)nn4)c3)cc(C(F)(F)F)c2)cn1,105%,4.65% (active),-12.3% (active),24.7%,98.1%,112%,93.8%,77.7%,22.4%,21.5%
CC[C@@]12CC(C(=O)OC)=C3Nc4cc5c(cc4[C@@]34CCN(C[C@H]3O[C@H]31)[C@@H]24)[C@@H]1[C@H](O5)[C@@H](O)[C@@]2(CC)CC(C(=O)OC)=C3Nc4cc(O)ccc4[C@@]34CCN1[C@@H]24,7.47% (active),-8.19% (active),-39.6% (active),-70.4% (active),-98.4% (active),10.3%,-63% (active),-53.1% (active),-23.5% (active),-61.4% (active)
CCN1C(=O)N(CC)C2NNC(Sc3c(C(=O)O)c4ccccc4n(CCC(C)C)c3=O)=NC21 (stereo not given),17.7%,6.37% (active),46.5%,10.9%,-1.23% (active),49.3%,-16.5% (active),-53.4% (active),40%,12.1%
CC1=C(C(=O)Nc2ccccc2)C(c2cccc3ccccc23)n2c(nc3ccccc32)N1 (stereo not given),29%,82.9%,43.8%,53.8%,13.9%,19.8%,32.2%,43.8%,45.1%,65.7%
CC(C)C[C@H](NC(=O)[C@@H]1CCCCCCCCCCC(=O)N[C@@H](CC(=O)N2CCC[C@@H]2C2CCCC2)C(=O)N1)B(O)O,6.72% (active),0.735% (active),-75.1% (active),-72.4% (active),-84.8% (active),4.67% (active),-93.4% (active),-44.8% (active),-31% (active),-48.2% (active)
N#Cc1ccc(C(=O)CSc2nc3c(c(Nc4ccc(S(N)(=O)=O)cc4)n2)CCC3)cc1,51.1%,55.2%,48.8%,-14.3% (active),-18.1% (active),38.3%,80.4%,16.2%,102%,78.1%
